HCMV antiviral: qHTS Assay for inhibitors of the human cytomegalovirus (HCMV) | HFF cells, HCMV-luciferase reporter, 72 h; stronger effect = lower value | activity change, negative = inhibition, % at 57.5 µM | hit rate 4.5% among 410,000; in the data active = activity change below about -60%; inconclusive = no clear call, values can overlap the other calls; inactive = above about -39%
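Luciferase read-out from HCMV-luciferase-infected HFFs (MOI 1 PFU/cell) 72 h post infection at 37C; compounds added after 16 h cell attachment; activity normalized between buffer-only basal and Salinomycin (10uM) inhibitor controls.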
Marburg entry inh: qHTS for inhibitors of binding or entry into cells for Marburg Virus | Marburg virus pseudotyped entry inhibition, cell reporter | Potency, µM (titrated, usually from 37.8 µM), for the others: at the highest dose activity change, negative = inhibition, hits mostly inhibitors | hit rate 1.8% among 300,000; calls by dose curve; tested in HEK293 cells; also: potency is read from the fitted curve at half-maximal effect
LASV entry inh: qHTS for Inhibitors of binding or entry into cells for Lassa Virus; Lassa virus pseudotype entry inhibition, cell reporter; Potency, µM (titrated, usually from 37.9 µM), inactives show at the top dose activity change, negative = inhibition, hits mostly inhibitors; hit rate 1.2% among 300,000; AID 540256, 2011; calls by dose curve; tested in HEK293 cells; also: potency is read from the fitted curve at half-maximal effect; nearly all actives have a fitted effect of over 50% in size
FMDV inh: High Throughput Screening for Foot and Mouth Disease Virus Antivirals. FMDV antiviral cell-based qHTS. Potency, µM (titrated, usually from 57.9 µM), inactives show at the top dose activity change, negative = inhibition, most hits filed as inhibitors. hit rate 1.2% among 410,000. AID 1159524, 2015; calls by dose curve; tested in HEK293T cells; also: read-out not given here; potency is read from the fitted curve at half-maximal effect; nearly all actives have a fitted effect of over 45% in size
The depositor's hits bear a star; ? = inconclusive; . = no result given; [ ] = remark or other dose. Shown are actives, neighbours in structure and some others; about 6.2% of the full set was active somewhere. % is scaled to controls: 0 for no effect and ±100 for the full control effect.

SMILES	HCMV antiviral	Marburg entry inh	LASV entry inh	FMDV inh
COc1ccccc1NC(=O)C(Sc1ccccc1)c1ccccc1 (stereo unspecified)	33.5	-16.3%	?	-20.0%
CC1CCCCN1S(=O)(=O)c1ccc(C(=O)N(CCCN(C)C)c2nc3cc4c(cc3s2)OCO4)cc1 (stereo unspecified)	-69.7*	?	-4.8%	-21.8%
COc1ccccc1C=NN=Cc1ccccc1O	84.5	?	?	17.4%
CC(C)(C)NC(=O)CSc1nc2ccc(Nc3nc(N4CCOCC4)nc(N4CCOCC4)n3)cc2s1	-66.0*	.	.	?
COc1cc(/C=C2\SC(=O)NC2=O)ccc1Oc1ccc([N+](=O)[O-])cc1[N+](=O)[O-]	-75.1*	0.7%[46.1 µM]	-25.1%	-3.4%
Cc1cccc(-c2nc(CN3CCCC(C(=O)NC4CCCC4)C3)c(C)o2)c1 (stereo unspecified)	29.4	14.6µM*	7.5%	-18.4%
COc1ccc(CCN(C)C/C=C/c2ccccc2)cc1OC	1.7	.	.	-21.4%
COCCN=C1NN=C(c2ccc(NC(C)=O)cc2)CS1	-66.8*	-16.6%[46.1 µM]	.	50.6%
COc1ccc(NC(=O)CCCN2C(=O)CCC2=O)cc1Cl	?	?	11.6%	1.8%
CCC(C(=O)NCCN1CCOCC1)n1c2ccccc2c2nc(=O)cc(C)n21 (stereo unspecified)	7.5	13.3%[46.1 µM]	-4.2%[46.1 µM]	-11.5%
NC(=S)N/N=C1\CCSc2ccc(Cl)cc21	-99.5*	-19.4%[46.1 µM]	-1.2%	3.9%
COC(=O)/C(=N\OCc1ccc(C#N)cc1)c1c(C)nn(C)c1C	-100.0*	2.4%[46.1 µM]	15.5%	7.6%
COc1ccc(OCc2cc(C(=O)N(C)C(C)c3ccon3)no2)c(Cl)c1 (stereo unspecified)	-92.9*	-6.9%	3.3%	31.8%
Cc1cc(C)c(S(=O)(=O)Nc2ccc(C(=O)O)cc2)cc1S(=O)(=O)Nc1ccc(C(=O)O)cc1	29.4	-2.4%	1.8%	10.0%
C=C(CN(C)C)C(=O)c1ccc(C)cc1C	-76.8*	?	?	-6.2%
Cc1cccc(C(=O)Nc2sc(C)c(-c3ccccc3)c2C#N)c1	13.0	?	?	-23.8%
COc1ccccc1NC(=O)c1c(NCc2ccc(C)o2)sc2c1CCCCC2	93.0	.	0.9%[46.1 µM]	-17.2%
O=C(Cn1c(-c2ccccc2)c[n+]2ccsc12)c1ccc([N+](=O)[O-])cc1	-99.5*	?	-17.1%	0.1%
COc1ccc(NC(=O)c2cccc(OC(=S)N3CCOCC3)c2)cc1	-5.7	.	.	-20.4%
CCOC(=O)c1c(-c2ccccc2Cl)cn2ccccc12	?	?	13µM*	-6.3%
S=c1[nH]nc(CN2CCCCC2)n1Cc1ccccc1	-81.9*	1.7%[46.1 µM]	?	-13.2%
CN(CC(=O)Nc1ccc(Cl)cc1)S(=O)(=O)c1cccc2cccnc12	58.8	.	.	-14.1%
CCN(c1ccc(C)cc1C)S(=O)(=O)c1nnc(NC(=O)C(C)(C)C)s1	32.7	?	?	-25.7%
Cc1noc(C)c1C(=O)Nc1nc(-c2ccc(F)c(F)c2)cs1	-26.6	2.9%	14.4%	12.0%
O=C(Nc1nnc(SCc2ccc(F)cc2)s1)c1cccnc1Cl	17.8	6.5%[46.1 µM]	-17.7%[46.1 µM]	-12.9%
SMILES	HCMV antiviral	Marburg entry inh	LASV entry inh	FMDV inh
Cc1occc1-c1nnc(SCC(=O)N2CC(=O)Nc3ccccc32)n1CC(C)C	-21.7	-1.4%[46.1 µM]	-20.7%	-13.8%
Cc1ccc(C)c(S(=O)(=O)c2nnn3c2nc(NC(C)C)c2sccc23)c1	-69.9*	.	-23.0%[46.1 µM]	?
CCC(=O)NCc1csc(-c2cccs2)n1	-70.3*	?	?	45.2%
CCN(CC)CCN(C(=O)c1ccc(C(=O)c2ccccc2)cc1)c1nc2cc3c(cc2s1)OCO3	36.5	-12.9%[46.1 µM]	20.6%[46.1 µM]	-28.6%
C/C=C/c1ccc(OCC(=O)Nc2ccncc2)c(OC)c1	-82.6*	.	.	-7.2%
Clc1ccc(C(Cn2ccnc2)OCc2c(Cl)cccc2Cl)c(Cl)c1 (stereo unspecified)	-64.4*	.	.	?
O=C(CCCc1c[nH]c2ccccc12)N1CCN(S(=O)(=O)c2cccs2)CC1	-7.3	-26.5%	-28.0%	25.1µM*
CCOC(=O)Cc1csc(NC(=O)COc2ccccc2)n1	52.4	-5.8%	-0.5%	?
COc1cccc(NC(=O)N2CCN(c3nc(-c4cccc(OC)c4)cs3)CC2)c1	-71.1*	.	.	31.6µM*
CCc1nc2c(oc3ccccc32)c(=O)[nH]1	44.6	?	24.4%	24.7%
CSc1ccc(CN(C)C(=O)c2cc(=O)c3ccccc3o2)cc1	-21.7	0.3%[46.1 µM]	-2.2%[46.1 µM]	17.1%
C=CCn1c(O)c(C2=c3ccccc3=NC2=O)c2ccccc21	10.4	?	?	28.2µM*
CCc1cccc(N2C(=O)CSC23C(=O)N(Cc2ccccc2F)c2ccccc23)c1 (stereo unspecified)	-23.8	.	10µM*	?
C=C[C@@H]1c2c(F)cccc2N(S(=O)(=O)c2ccc(C)cc2)[C@H](c2ccc(OC(C)=O)cc2)C1(C#N)C#N	-31.9	.	.	-20.3%
CC(C)c1ccc(/C=N/Nc2cc(N3CCOCC3)nc(N3CCOCC3)n2)cc1	-38.4	?	?	-23.6%
CCN(c1ccccc1)S(=O)(=O)c1c(-c2ccc(C)cc2)csc1C(=O)OC	-66.9*	.	?	-14.6%
Cc1csc(NC(=O)c2ccc(N3CCCC3=O)cc2)n1	-40.0	1.64µM*	?	-77.8%
NC(=S)Nc1ncc(C(F)(F)F)cc1Cl	-92.0*	-14.8%[46.1 µM]	15.3%	-13.5%
Cc1cc(NCCCN2CCOCC2)n2c(nc3ccccc32)c1C#N	-9.0	?	-0.3%	-18.0%
CC(=O)Nc1ccc(S(=O)(=O)N2CCC(n3cnc4cc(F)ccc43)CC2)cc1	?	-4.9%	16.3%	?
COc1ccc(NC(=S)NNc2ccc([N+](=O)[O-])cc2S(=O)(=O)Nc2ccc(C)cc2C)cc1	-65.8*	?	?	-13.4%
CCOc1ccc(-c2noc(CSc3nnc(-c4ccccc4)n3-c3ccccc3)n2)cc1	-14.5	1.8%[46.1 µM]	-24.3%[46.1 µM]	?
CC12C(=O)N(c3ccc(C(=O)N4CCOCC4)cc3)C(=O)C1C1c3ccccc3C2c2ccccc21 (stereo unspecified)	-101.5*	19.6%	12.1%	.
Cc1cccc2c(N3CCCC3)nc(CNS(=O)(=O)c3ccccc3F)nc12	.	.	.	-7.1%
CN(C)c1ccc(/C=N\NC(=O)c2csnn2)cc1	93.9	14.1µM*	?	-23.8%
SMILES	HCMV antiviral	Marburg entry inh	LASV entry inh	FMDV inh
CCOC(=O)[C@H]1[C@H]2COc3ccc(Cl)cc3[C@@H]2N2C(=O)c3ccccc3NC(=O)[C@@]12C	-69.6*	.	.	?
Cc1cc(C)c2[nH]c(=O)c(CN(CC3CCCO3)C(=S)Nc3ccccc3)cc2c1 (stereo unspecified)	-10.0	?	-5.6%	-8.5%
CCCn1cnc2c(Sc3c([N+](=O)[O-])ncn3C)nc(N)nc21	-32.4	2.6%	?	?
COCOc1ccc(-c2ncc(OCCN3CCCC3=O)nc2NC(=O)c2cc3ccccc3s2)cc1	-100.5*	.	.	-12.5%
CCCn1c(N)c(N(CCOC)C(=O)c2ccc(N3CCCC3=O)cc2)c(=O)[nH]c1=O	19.4	7.1%[46.1 µM]	1.4%	0.9%
CCOc1ccc(-c2cc(C(=O)NCCOC)[nH]n2)c(C)c1	6.8	.	.	7.9%
